# Experimental data: PubChem BioAssay
# Test system: Noggin (protein binding on small-molecule microarray)
# Test: small molecules binding Noggin protein – biochemical, 635/667 nm fluorescence, primary screen (AID 1095);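 further: score merges 667 nm feature fluorescence with signal to noise over triplicate slides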
# Conditions: 635 nm fluorescence, higher = more signal
row,SMILES,composite z-score
1,CC(C)C[C@@H]1NC(=O)[C@H]2C[C@@H](C(=O)O)[C@@H](c3ccc(O)cc3)N2C1=O,0.4
2,O=C1O[C@@H](c2ccccc2)[C@@H](c2ccccc2)N2[C@@H](c3ccccc3OCCO)[C@]3(C(=O)Nc4ccc(C#CCCO)cc43)[C@@H](C(=O)O)[C@H]12,0.573
3,CO[C@H]1COC(=O)[C@H](C)COC(=O)CC=C[C@@H](C)[C@H](OC)COC(=O)CC=C[C@@H]1C,0.638
4,C=CCC(OC(C)=O)[C@@H]1[C@@H](N(Cc2cc3ccccc3o2)C(=O)Cc2ccc(F)cc2)c2cc(OCCCO)ccc2N1C(=O)Cc1ccc(OC)cc1 (some centres not stated),-0.0439
5,CO[C@@H]1COC(=O)[C@H](C)NC(=O)[C@@H](C)COC(=O)CCC[C@H]1C,0.209
6,CC(C)(C)OC(=O)CC[C@]1(C(N)=O)COC(c2ccc(OCCCO)cc2)=N1,0.115

# Target: Neurogenic locus notch homolog protein 3 (Homo sapiens) (UniProt Q9UM47)
# Sequence (Q9UM47 whole entry, looked up): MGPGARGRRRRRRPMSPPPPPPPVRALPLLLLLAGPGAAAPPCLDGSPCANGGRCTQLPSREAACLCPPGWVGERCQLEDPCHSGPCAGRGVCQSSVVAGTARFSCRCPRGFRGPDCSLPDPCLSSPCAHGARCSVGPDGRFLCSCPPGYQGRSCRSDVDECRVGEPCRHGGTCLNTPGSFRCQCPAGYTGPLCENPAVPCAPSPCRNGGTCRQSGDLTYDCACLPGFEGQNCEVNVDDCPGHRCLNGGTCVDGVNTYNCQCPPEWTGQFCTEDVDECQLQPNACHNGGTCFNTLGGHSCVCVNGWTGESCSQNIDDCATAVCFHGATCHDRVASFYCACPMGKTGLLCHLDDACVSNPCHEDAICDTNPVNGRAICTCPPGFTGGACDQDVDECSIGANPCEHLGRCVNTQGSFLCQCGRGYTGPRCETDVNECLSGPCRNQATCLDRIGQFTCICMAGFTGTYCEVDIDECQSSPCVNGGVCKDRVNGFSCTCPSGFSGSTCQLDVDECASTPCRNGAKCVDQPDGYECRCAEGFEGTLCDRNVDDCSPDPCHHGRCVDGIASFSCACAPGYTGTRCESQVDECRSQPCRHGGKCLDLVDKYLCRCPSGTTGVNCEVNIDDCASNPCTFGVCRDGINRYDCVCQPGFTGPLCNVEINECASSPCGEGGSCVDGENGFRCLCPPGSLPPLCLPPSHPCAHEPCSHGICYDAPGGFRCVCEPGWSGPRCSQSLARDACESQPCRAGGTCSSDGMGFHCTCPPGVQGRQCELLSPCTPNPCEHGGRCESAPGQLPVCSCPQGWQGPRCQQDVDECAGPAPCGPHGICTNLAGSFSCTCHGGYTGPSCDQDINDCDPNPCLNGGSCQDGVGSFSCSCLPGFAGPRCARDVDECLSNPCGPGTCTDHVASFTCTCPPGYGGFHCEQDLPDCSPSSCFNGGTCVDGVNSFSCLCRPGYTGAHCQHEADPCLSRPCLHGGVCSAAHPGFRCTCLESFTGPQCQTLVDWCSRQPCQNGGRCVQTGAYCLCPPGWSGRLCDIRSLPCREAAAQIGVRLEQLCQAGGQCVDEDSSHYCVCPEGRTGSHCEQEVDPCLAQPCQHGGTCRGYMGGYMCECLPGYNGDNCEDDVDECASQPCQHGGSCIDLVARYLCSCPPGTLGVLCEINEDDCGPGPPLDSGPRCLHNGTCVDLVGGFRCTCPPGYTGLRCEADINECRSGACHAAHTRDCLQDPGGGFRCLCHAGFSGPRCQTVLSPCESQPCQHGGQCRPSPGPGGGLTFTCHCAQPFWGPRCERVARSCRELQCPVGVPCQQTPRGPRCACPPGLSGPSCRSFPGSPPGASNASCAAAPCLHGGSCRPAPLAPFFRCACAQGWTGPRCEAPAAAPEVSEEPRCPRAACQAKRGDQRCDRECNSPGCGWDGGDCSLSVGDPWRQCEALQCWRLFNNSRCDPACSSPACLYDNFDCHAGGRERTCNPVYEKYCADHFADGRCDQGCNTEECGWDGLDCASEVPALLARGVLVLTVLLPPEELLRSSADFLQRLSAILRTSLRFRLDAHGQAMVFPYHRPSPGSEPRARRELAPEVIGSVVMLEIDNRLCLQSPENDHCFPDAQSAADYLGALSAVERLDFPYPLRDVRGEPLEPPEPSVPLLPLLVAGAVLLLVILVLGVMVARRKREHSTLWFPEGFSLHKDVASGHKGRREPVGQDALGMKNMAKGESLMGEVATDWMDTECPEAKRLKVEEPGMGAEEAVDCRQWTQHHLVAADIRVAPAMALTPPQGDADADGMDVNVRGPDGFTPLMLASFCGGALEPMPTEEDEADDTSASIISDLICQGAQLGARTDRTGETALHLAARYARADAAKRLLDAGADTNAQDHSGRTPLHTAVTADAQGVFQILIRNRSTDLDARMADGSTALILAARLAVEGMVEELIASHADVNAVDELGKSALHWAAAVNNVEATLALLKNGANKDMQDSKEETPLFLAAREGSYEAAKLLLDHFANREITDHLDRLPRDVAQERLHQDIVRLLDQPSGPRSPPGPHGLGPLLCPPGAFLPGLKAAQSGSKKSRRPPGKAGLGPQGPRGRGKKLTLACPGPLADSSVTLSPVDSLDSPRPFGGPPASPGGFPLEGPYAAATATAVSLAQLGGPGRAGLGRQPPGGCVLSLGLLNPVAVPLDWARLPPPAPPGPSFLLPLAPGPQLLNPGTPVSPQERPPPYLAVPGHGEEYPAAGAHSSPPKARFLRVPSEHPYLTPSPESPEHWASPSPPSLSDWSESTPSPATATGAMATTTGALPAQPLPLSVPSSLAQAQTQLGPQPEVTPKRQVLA
# Test: small molecules binding NOTCH3 protein – biochemical, 635/667 nm fluorescence, primary screen (AID 1096)
# Conditions: small-molecule microarray, 635 nm fluorescence, higher = more signal
row,SMILES,composite z-score
1,CCOC(=O)[C@H](Cc1ccccc1)NC(=O)CCC1CC(OC(=O)NCc2ccc3c(c2)OCO3)CC2(CCCC(COC(=O)NCc3cccc(C(F)(F)F)c3)O2)O1 (some centres not stated),1.11
2,CC(=O)OC[C@H]1O[C@@H](ON=C[C@@H](C)[C@H](OCc2ccccc2)C(C)C)[C@H](OC(C)=O)[C@@H](OC(C)=O)[C@@H]1OC(C)=O,0.751
3,O=C1[C@H]2[C@H]3[C@H](O)[C@H](O)CC(=NOCc4ccccc4)[C@H]3CC[C@H]2C(=O)N1C[C@@H]1CCCO1,0.48
4,CO[C@@H]1COC(=O)[C@@H]2CCCN2C(=O)[C@@H](C)COC(=O)[C@H](COCc2ccccc2)NC(=O)CC=C[C@H]1C,0.554
5,C=C(/C(=C/C[C@H](OC(C)=O)c1ccc(OCCO)cc1)c1cnc2ccccc2c1)C(C)C,1.1
6,COC(=O)CC=C[C@@H](C)[C@H](OC)c1ccccc1Br,-0.105
7,COc1ccccc1CN1C(=O)c2ccccc2[C@@H](C(=O)NCC(F)(F)F)[C@@H]1c1ccc(CO)cc1,1.06
8,O=C1[C@H]2[C@H]3[C@H](O)[C@H](O)CC(=NO[C@@H]4O[C@H](CO)[C@@H](O)[C@H](O)[C@H]4O)[C@H]3CC[C@H]2C(=O)N1C1CCCCC1,0.308
9,CC(C)=CCCC(C)=CCON=C1C[C@@H](O)[C@@H](O)[C@@H]2[C@@H]3C(=O)N(C[C@@H]4CCCO4)C(=O)[C@@H]3CC[C@@H]12,1.01
10,C=CC[C@@H]1C=C[C@H](ON=C2c3cc(OC)ccc3O[C@H](c3cccc(OC)c3)[C@H]2O)[C@@H](CO)O1,0.0033
11,CCc1cc2c(nc1CC)CCN(CCC(C)=NOC[C@@H](O)COCc1ccco1)C2,1.05
12,CCN1C(=O)[C@H]2[C@H]3[C@H](O)[C@H](O)CC(=NOC(C)CN4CCCCc5nc(C)c(C)cc54)[C@@H]3CC[C@H]2C1=O (some centres not stated),0.398
13,COCCOC(=O)N1C(=O)[C@@]2(c3cc(C#CC4(O)CCCCCC4)ccc31)[C@H](c1ccc(OCCO)cc1)N1[C@H](c3ccccc3)[C@H](c3ccccc3)OC(=O)[C@H]1[C@@H]2C(=O)NC[C@H](O)c1ccccc1,1.03
14,CC1CC/C=C\[C@H]2OC34C=CCN(C(C)C)C(=O)[C@H]3N(CCCO)C(=O)[C@@H]4C2C(=O)O1 (some centres not stated),-0.344
15,CCCNC(=O)OC[C@H]1O[C@H](CCON=CC[C@@H]2C=C[C@H](OC(C)=O)[C@@H](COC(C)=O)O2)C=C[C@@H]1Oc1ccc(OC)cc1,0.249
16,Cc1ccc(S[C@]2(C(=O)O)CC(=O)N(Cc3ccccc3)[C@@H]2c2ccc(CO)cc2I)cc1,-0.683
17,CC(=O)C[C@H](O)[C@@H](NC(=O)OC(C)(C)C)C(C)C,-0.0052
18,COC(=O)C1=CCC(c2cccc(Cl)c2)O1 (configuration not stated),-0.223

row,SMILES,composite z-score
1,COCCCNC(=O)[C@@]1(CCS(=O)(=O)c2ccccc2)N=C(c2ccc(OCCCO)cc2)O[C@H]1c1ccccc1,-0.0936
2,O=C(NN=C1C[C@@H](O)[C@@H](O)[C@@H]2[C@@H]3C(=O)N(c4cccc(Oc5ccccc5)c4)C(=O)[C@@H]3CC[C@@H]12)OCc1ccccc1,0.0096
3,CCOC(=O)NN=C1C[C@@H](O)[C@@H](O)[C@@H]2[C@@H]3C(=O)N(C[C@@H]4CCCO4)C(=O)[C@@H]3CC[C@@H]12,0.697
4,COC(=O)c1c(CC[C@@H](CO)NC(=O)N[C@H](Cc2ccccc2)Cn2cc(-c3ccccc3N)nn2)oc(C(C)=O)c1C(=O)OC,0.492
5,CC(CCN1CCc2nc(-c3ccccc3)c(-c3ccccc3)cc2C1)=NOC(C)CN1CCCCc2nc(C)c(C)cc21 (configuration not stated),0.905
6,CCCNC(=O)[C@@H]1c2ccccc2C(=O)N(Cc2ccccc2Cl)[C@H]1c1ccc(CO)cc1,1.05
7,COc1ccc(O[C@H]2C=C[C@@H](c3ccccc3)O[C@@H]2COC(=O)CCC(C)=NOCC[C@@H]2C=C[C@H](OC(C)=O)[C@@H](COC(C)=O)O2)cc1,0.319
8,CC(C)OC(=O)C=C1C[C@@H](c2ccc(C#N)cc2)O[C@@H](c2ccc(C#N)cc2)O1,1.06
9,CCCC=C(CCC)[C@@H](NC(=O)c1ccc(-c2ccccc2)cc1)c1ccc(C(=O)OC)cc1,1.07
10,CCCC[C@@H](O)C1=C(C)C[C@H]2C(=O)N(Cc3ccccc3)C(=O)[C@H]2[C@H]1CO,0.15
11,COCCNC(=O)OCC1CCCC2(CC(OC(=O)NCCc3ccc(F)cc3)CC(CCC(=O)N[C@@H](C)C(=O)OC)O2)O1 (some centres not stated),1.08
12,C[N+](C)(C)CCCCCCNC(=O)[C@@H]1C[C@@H]2C(=O)N3CCC[C@H]3C(=O)N2[C@@H]1c1cccc(OCCO)c1,0.245
13,CC(C)C[C@@H]1NC(=O)[C@H]2C[C@@H](C(=O)O)[C@@H](c3ccc(O)cc3)N2C1=O,0.436
14,O=C1O[C@@H](c2ccccc2)[C@@H](c2ccccc2)N2[C@@H](c3ccccc3OCCO)[C@]3(C(=O)Nc4ccc(C#CCCO)cc43)[C@@H](C(=O)O)[C@H]12,1.12
15,CO[C@H]1COC(=O)[C@H](C)COC(=O)CC=C[C@@H](C)[C@H](OC)COC(=O)CC=C[C@@H]1C,0.336
16,C=CCC(OC(C)=O)[C@@H]1[C@@H](N(Cc2cc3ccccc3o2)C(=O)Cc2ccc(F)cc2)c2cc(OCCCO)ccc2N1C(=O)Cc1ccc(OC)cc1 (some centres not stated),-1.37
17,CO[C@@H]1COC(=O)[C@H](C)NC(=O)[C@@H](C)COC(=O)CCC[C@H]1C,-0.0217
18,CC(C)(C)OC(=O)CC[C@]1(C(N)=O)COC(c2ccc(OCCCO)cc2)=N1,0.849
